Measured values as given in PubChem BioAssay AID1159580 (chemical genetic matrix, 2015).
“And” between values parts separate entries of the source, which are not always exact repeats. Identical values can stand only once. About 2,000 (36%) of roughly 5,500 compounds were called active. Roughly 18% stayed inconclusive and do not appear here. Cut-off read from the data, not from the text of the source: active = normalized growth mostly below about 0.91 (no sharp cut-off); inconclusive = no clear call, values can overlap the other calls; inactive = mostly above about 0.92. The list shows a part of the results.

Assay: chemical genetic growth profiling, strain panel (AID 1159580);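 note: tested at 20 µM; growth read once vehicle control cultures reached saturation at 30 °C; 1 = growth at the plate median or of vehicle wells; lower values mean less growth of the strain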
Conditions: growth OD

Measured: normalized growth

NNCCc1ccccc1
inactive: S. cerevisiae deletion strains, locus YJR066W, strain TOR1, hits give low values 0.945 | S. cerevisiae deletion strains, locus YJR075W, strain HOC1, hits give low values 0.986 | S. cerevisiae deletion strains, locus YKL009W, strain mrt4, hits give low values 0.995 | S. cerevisiae deletion strains, locus YKL068W, hits give low values 0.986 | S. cerevisiae deletion strains, locus YKL085W, strain MDH1 (second series), hits give low values 0.998 | S. cerevisiae deletion strains, locus YKL085W, strain MDH1, hits give low values 0.998 | S. cerevisiae deletion strains, locus YKL160W, strain elf1, hits give low values 1 | S. cerevisiae deletion strains, locus YKL190W, strain CNB1, hits give low values 0.966 | S. cerevisiae deletion strains, locus YKR001C, strain vps1, hits give low values 0.992 | S. cerevisiae deletion strains, locus YKR026C, strain gcn3, hits give low values 1.01 | S. cerevisiae deletion strains, locus YKR091W, strain srl3, hits give low values 1.01 | S. cerevisiae deletion strains, locus YLL001W, strain dnm1, hits give low values 1 | S. cerevisiae deletion strains, locus YLL026W, hits give low values 1 | S. cerevisiae deletion strains, locus YLL041C, strain sdh2, hits give low values 1 | S. cerevisiae deletion strains, locus YLR027C, strain aat2, hits give low values 1.01 | S. cerevisiae deletion strains, locus YLR039C, strain RIC1, hits give low values 0.897 | S. cerevisiae deletion strains, locus YLR058C, strain SHM2, hits give low values 0.974 | S. cerevisiae deletion strains, locus YLR102C, strain apc9, hits give low values 0.991 | S. cerevisiae deletion strains, locus YLR113W, strain HOG1, hits give low values 0.987 | S. cerevisiae deletion strains, locus YLR221C, strain rsa3, hits give low values 1.01 | S. cerevisiae deletion strains, locus YLR258W, strain gsy2, hits give low values 1.01 | S. cerevisiae deletion strains, locus YLR262C, strain YPT6 (second series), hits give low values 0.969 | S. cerevisiae deletion strains, locus YLR262C, strain YPT6, hits give low values 0.858 | S. cerevisiae deletion strains, locus YLR268W, strain sec22, hits give low values 1.05 | S. cerevisiae deletion strains, locus YLR320W, strain mms22, hits give low values 1.02 | S. cerevisiae deletion strains, locus YLR330W, strain CHS5, hits give low values 0.994 | S. cerevisiae deletion strains, locus YLR342W, strain FKS1 (second series), hits give low values 0.997 | S. cerevisiae deletion strains, locus YLR342W, strain FKS1, hits give low values 1.02 | S. cerevisiae deletion strains, locus YLR357W, strain rsc2, hits give low values 0.969 | S. cerevisiae deletion strains, locus YLR370C, strain arc18, hits give low values 1.01 | S. cerevisiae deletion strains, locus YLR371W, strain rom2, hits give low values 0.966 | S. cerevisiae deletion strains, locus YLR384C, strain iki3, hits give low values 1.01 | S. cerevisiae deletion strains, locus YLR418C, strain cdc73, hits give low values 0.965 | S. cerevisiae deletion strains, locus YML016C, strain PPZ1, hits give low values 0.989 | S. cerevisiae deletion strains, locus YML032C, strain rad52, hits give low values 0.996 | S. cerevisiae deletion strains, locus YML120C, strain ndi1, hits give low values 1.01 | S. cerevisiae deletion strains, locus YML124C, strain tub3, hits give low values 0.986 | S. cerevisiae deletion strains, locus YMR058W, strain fet3, hits give low values 1 | S. cerevisiae deletion strains, locus YMR078C, strain ctf18, hits give low values 0.969 | S. cerevisiae deletion strains, locus YMR125W, strain sto1, hits give low values 0.999 | S. cerevisiae deletion strains, locus YMR129W, hits give low values 1 | S. cerevisiae deletion strains, locus YMR205C, strain PFK2, hits give low values 1.02 | S. cerevisiae deletion strains, locus YMR223W, strain ubp8, hits give low values 0.95 | S. cerevisiae deletion strains, locus YMR231W, strain pep5, hits give low values 1.01 | S. cerevisiae deletion strains, locus YMR263W, strain SAP30, hits give low values 1 | S. cerevisiae deletion strains, locus YMR307W, strain GAS1, hits give low values 1 | S. cerevisiae deletion strains, locus YNL067W, strain RPL9B, hits give low values 0.981 | S. cerevisiae deletion strains, locus YNL071W, strain lat1, hits give low values 1.01 | S. cerevisiae deletion strains, locus YNL128W, strain TEP1, hits give low values 1.01 | S. cerevisiae deletion strains, locus YNL153C, strain GIM3, hits give low values 0.99 | S. cerevisiae deletion strains, locus YNL175C, strain NOP13, hits give low values 1 | S. cerevisiae deletion strains, locus YNL183C, strain NPR1, hits give low values 0.958 | S. cerevisiae deletion strains, locus YNL197C, strain WHI3, hits give low values 0.996 | S. cerevisiae deletion strains, locus YNL209W, strain ssb2, hits give low values 1 | S. cerevisiae deletion strains, locus YNL224C, strain SQS1, hits give low values 0.99 | S. cerevisiae deletion strains, locus YNL233W, strain BNI4, hits give low values 0.999 | S. cerevisiae deletion strains, locus YNL248C, strain rpa49, hits give low values 1.02 | S. cerevisiae deletion strains, locus YNL250W, strain rad50, hits give low values 0.983 | S. cerevisiae deletion strains, locus YNL271C, strain bni1, hits give low values 0.994 | S. cerevisiae deletion strains, locus YNL298W, strain CLA4, hits give low values 0.997 | S. cerevisiae deletion strains, locus YNL307C, strain MCK1, hits give low values 0.987 | S. cerevisiae deletion strains, locus YNL322C, strain KRE1 (second series), hits give low values 1.02 | S. cerevisiae deletion strains, locus YNL322C, strain KRE1, hits give low values 0.988 and 0.996 | S. cerevisiae deletion strains, locus YNR049C, strain mso1, hits give low values 1.01 | S. cerevisiae deletion strains, locus YNR052C, strain pop2, hits give low values 0.991 | S. cerevisiae deletion strains, locus YOL006C, strain TOP1, hits give low values 0.983 | S. cerevisiae deletion strains, locus YOL012C, strain htz1 0.89 | S. cerevisiae deletion strains, locus YOL147C, strain pex11, hits give low values 0.986 | S. cerevisiae deletion strains, locus YOR001W, strain rrp6, hits give low values 1.01 | S. cerevisiae deletion strains, locus YOR061W, strain CKA2, hits give low values 0.964 | S. cerevisiae deletion strains, locus YOR069W, strain VPS5, hits give low values 0.993 | S. cerevisiae deletion strains, locus YOR070C, strain gyp1, hits give low values 1 | S. cerevisiae deletion strains, locus YOR080W, strain dia2, hits give low values 1.01 | S. cerevisiae deletion strains, locus YOR083W, strain WHI5 (second series), hits give low values 1 | S. cerevisiae deletion strains, locus YOR083W, strain WHI5, hits give low values 0.988 | S. cerevisiae deletion strains, locus YOR106W, strain vam3, hits give low values 1.02 | S. cerevisiae deletion strains, locus YOR136W, strain idh2, hits give low values 0.973 | S. cerevisiae deletion strains, locus YOR144C, strain elg1, hits give low values 0.987 | S. cerevisiae deletion strains, locus YOR184W, strain ser1, hits give low values 0.981 | S. cerevisiae deletion strains, locus YOR231W, strain MKK1, hits give low values 0.982 | S. cerevisiae deletion strains, locus YOR265W, strain rbl2, hits give low values 1 | S. cerevisiae deletion strains, locus YOR270C, strain vph1, hits give low values 1.11 | S. cerevisiae deletion strains, locus YOR290C, strain snf2, hits give low values 1 | S. cerevisiae deletion strains, locus YOR316C, strain cot1, hits give low values 0.984 | S. cerevisiae deletion strains, locus YPL051W, strain arl3, hits give low values 1.01 | S. cerevisiae deletion strains, locus YPL078C, strain atp4, hits give low values 1 | S. cerevisiae deletion strains, locus YPL106C, strain sse1, hits give low values 0.977 | S. cerevisiae deletion strains, locus YPL240C, strain hsp82, hits give low values 1 | S. cerevisiae deletion strains, locus YPL241C, strain CIN2, hits give low values 0.994 | S. cerevisiae deletion strains, locus YPL256C, strain CLN2, hits give low values 0.958 | S. cerevisiae deletion strains, locus YPR119W, strain clb2, hits give low values 0.981 | S. cerevisiae deletion strains, locus YPR141C, strain kar3, hits give low values 0.968 | S. cerevisiae deletion strains, locus YPR163C, strain tif3, hits give low values 0.989 | S. cerevisiae deletion strains, locus YPR167C, strain met16, hits give low values 0.985 | S. cerevisiae deletion strains, strain wtn01, hits give low values 0.992 | S. cerevisiae strains, strain wild type, hits give low values 0.981
